Measured values taken from PubChem BioAssay.
Active and inactive are the calls of the source. Unless noted, no rule for the calls is given here.

How the values were obtained:
[1] = resazurin metabolic signal in HepG2 cells – cell-based, resazurin fluorescence, 24 h, PK04 Diversity Set, profiling panel (AID 1172); conditions: HepG2 viability, higher = more signal
[2] = budding yeast growth changes without added modifier – OD600, strain BY4716, 24 h, basal condition, primary screen (AID 1173); conditions: S. cerevisiae BY4716 growth, OD600, 24 h; higher = more signal, called active from +8 up or from −8 down
[3] = viability profiling in MM1S myeloma cells – cell-based, resazurin fluorescence, basal, 24 h, PK04 Diversity Set, profiling panel (AID 1174); conditions: higher = more signal, called active from +8 up or from −8 down;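 also: MM1S multiple myeloma cell line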
[4] = molecular target: Dihydroorotate dehydrogenase (quinone), mitochondrial (Plasmodium falciparum (isolate 3D7)) (UniProt Q08210); assay: inhibition of P. falciparum DHODH – biochemical, C-terminal His tag, absorbance 600 nm, primary screen (AID 1175); conditions: PfDHODH enzyme, DCIP absorbance 600 nm; higher = more signal, called active from +8 up or from −8 down;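 also: recombinant parasite enzyme with a five histidine tag at its C terminus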
[5] = inhibition of PAO1 biofilm formation – strain PAO1, LB-PBS medium, absorbance 600 nm, primary screen (AID 1176); conditions: P. aeruginosa PAO1 growth/biofilm, A600, 12 h; higher = more signal
[6] = growth modulation of vineyard yeast isolate – strain RM11-1a, OD600, basal, 24 h, primary screen (AID 1177);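 also: cultures grown under basal conditions with no added stressor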; conditions: S. cerevisiae RM11-1a growth, OD600, 24 h; higher = more signal, called active from +8 up or from −8 down
[7] = growth of efflux-deficient E. coli DRC39 – strain DRC39, OD650, 24 h, E. coli filamentation inducers, primary screen (AID 1178);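 also: growth measured as culture turbidity by optical density at 650 nm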; conditions: E. coli DRC39 acrAB, higher = more signal, called active from +8 up or from −8 down
[8] = growth of efflux-deficient E. coli DRC39 – strain DRC39, OD650, 48 h, E. coli filamentation inducers, primary screen (AID 1179);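 also: screen aims at cell division blockers that make cells filament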; conditions: E. coli DRC39 delta-acrAB growth, higher = more signal, called active from +8 up or from −8 down
[9] = viability profiling in RPMI8226 myeloma cells – cell-based, resazurin fluorescence, basal, 24 h, PK04 Diversity Set, profiling panel (AID 1180); conditions: higher = more signal;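 also: RPMI8826 multiple myeloma cell line at 5000 cells per well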
[10] = molecular target: E3 ubiquitin-protein ligase XIAP (Homo sapiens) (UniProt P98170); assay: small molecules binding XIAP protein – biophysical, small-molecule microarray, fluorescence 635 nm, primary screen (AID 1181); conditions: higher = more signal;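 also: score merges 667 nm emission and signal to noise over triplicate slides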
[11] = system: XIP peptide (Xip251-270) binding; assay: XIP fragment 251-270 binding compounds – biochemical, small-molecule microarray, fluorescence 635/667 nm, 0.1 µg/mL protein, primary screen (AID 1182); conditions: fluorescent protein binding, 635 nm, higher = more signal, called active from +8 up or from −8 down
[12] = system: XIP peptide (Xip251-270); assay: compounds binding XIP fragment 251-270 – biochemical, small-molecule microarray, fluorescence 635/667 nm, 0.5 µg/mL protein, primary screen (AID 1183); conditions: fluorescence 635 nm, higher = more signal
[13] = blood-stage malaria parasite viability loss – strain 3D7, DAPI fluorescence, 100 nL, primary screen (AID 1184);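 also: parasites grown inside human red blood cells in medium with human serum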; conditions: P. falciparum 3D7 growth, 3 d, higher = more signal
[14] = molecular target: Homeobox protein Hox-A13 (Mus musculus) (UniProt Q62424); assay: disruptors of Hoxa13 oligonucleotide interaction – biochemical, fluorescence polarization, labeled oligonucleotide, primary screen (AID 1185); conditions: Hoxa13:DNA binding, 15 min, higher = more signal, called active from +8 up or from −8 down
[15] = blockers of DNA damage checkpoint Chk1 activation – imaging, HeLa, hydroxyurea, phospho-Chk1 antibody, percent positive cells, primary screen (AID 1186); conditions: hydroxyurea-induced phospho-Chk1 immunofluorescence imaging, higher = more signal
[16] = blockers of DNA damage checkpoint Chk1 activation – imaging, HeLa, hydroxyurea, phospho-Chk1 nuclear intensity, primary screen (AID 1187); conditions: hydroxyurea-induced phospho-Chk1 immunofluorescence imaging, higher = more signal

Sequence of Dihydroorotate dehydrogenase (quinone), mitochondrial (Plasmodium falciparum (isolate 3D7)) (Q08210 whole entry, looked up): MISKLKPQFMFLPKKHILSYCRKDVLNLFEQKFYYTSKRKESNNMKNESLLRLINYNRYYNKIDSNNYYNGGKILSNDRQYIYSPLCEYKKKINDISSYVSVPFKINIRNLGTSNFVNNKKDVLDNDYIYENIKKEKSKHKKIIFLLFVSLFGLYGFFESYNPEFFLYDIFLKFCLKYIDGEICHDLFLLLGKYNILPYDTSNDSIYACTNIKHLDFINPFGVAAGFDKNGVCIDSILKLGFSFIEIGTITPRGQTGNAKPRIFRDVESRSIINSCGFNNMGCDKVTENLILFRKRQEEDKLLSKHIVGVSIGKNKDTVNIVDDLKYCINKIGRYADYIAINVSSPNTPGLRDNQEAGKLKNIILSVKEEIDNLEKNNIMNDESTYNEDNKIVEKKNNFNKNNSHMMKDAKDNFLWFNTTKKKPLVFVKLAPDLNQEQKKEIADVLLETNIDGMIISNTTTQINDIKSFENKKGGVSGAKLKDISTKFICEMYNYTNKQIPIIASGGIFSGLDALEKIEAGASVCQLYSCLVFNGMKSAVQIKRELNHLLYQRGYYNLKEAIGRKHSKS
Sequence of E3 ubiquitin-protein ligase XIAP (Homo sapiens) (P98170 whole entry, looked up, the tested form may be a part): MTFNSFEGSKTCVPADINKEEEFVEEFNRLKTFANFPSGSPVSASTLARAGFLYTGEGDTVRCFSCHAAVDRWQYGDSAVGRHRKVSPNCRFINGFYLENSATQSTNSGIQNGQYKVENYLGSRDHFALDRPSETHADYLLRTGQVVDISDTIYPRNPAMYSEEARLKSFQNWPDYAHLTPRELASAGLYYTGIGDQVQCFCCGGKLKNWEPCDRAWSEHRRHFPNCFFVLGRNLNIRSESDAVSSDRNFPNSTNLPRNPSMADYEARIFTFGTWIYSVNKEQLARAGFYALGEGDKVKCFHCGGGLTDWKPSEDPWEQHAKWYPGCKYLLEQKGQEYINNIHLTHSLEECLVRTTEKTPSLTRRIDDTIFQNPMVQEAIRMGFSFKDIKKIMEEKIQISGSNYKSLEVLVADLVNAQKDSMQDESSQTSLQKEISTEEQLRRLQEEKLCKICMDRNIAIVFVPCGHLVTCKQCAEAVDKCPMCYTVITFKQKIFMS
Sequence of Homeobox protein Hox-A13 (Mus musculus) (Q62424 whole entry, looked up): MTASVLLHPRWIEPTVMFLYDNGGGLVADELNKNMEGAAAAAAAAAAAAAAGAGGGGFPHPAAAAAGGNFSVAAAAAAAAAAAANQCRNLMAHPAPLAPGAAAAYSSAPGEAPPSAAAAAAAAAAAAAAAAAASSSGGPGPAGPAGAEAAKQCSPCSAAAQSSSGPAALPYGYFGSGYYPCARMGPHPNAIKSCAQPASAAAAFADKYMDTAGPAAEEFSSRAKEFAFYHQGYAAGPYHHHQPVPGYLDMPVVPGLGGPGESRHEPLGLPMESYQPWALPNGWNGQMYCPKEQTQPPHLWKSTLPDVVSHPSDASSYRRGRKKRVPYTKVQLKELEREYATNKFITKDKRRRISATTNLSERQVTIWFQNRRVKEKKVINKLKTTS

Compound	z-score [1]	z-score [2]	z-score [3]	composite z-score [4]	z-score [5]	z-score [6]	z-score [7]	z-score [8]	z-score [9]	composite z-score [10]	composite z-score [11]	composite z-score [12]	z-score [13]	z-score [14]	z-score [15]	z-score [16]
COc1ccc(NC(=O)O[C@H]2[C@H](OC(=O)Nc3ccc4c(c3)OCO4)[C@@H](OC(=O)Nc3ccc4c(c3)OCO4)[C@@H](OC)O[C@@H]2CO)cc1	-0.315	1.96 (inactive)	-0.844 (inactive)	-0.445 (inactive)	2.33 (inactive)	1.56 (inactive)	1.13 (inactive)	0.0559 (inactive)	-0.85	-0.102	1.61 (inactive)	0.877	-2.04	-6.9 (inactive)	-0.0538 (inactive)	0.419 (inactive)
COc1ccc([Si](C)(C)[C@@H]2[C@@H](CCO)O[C@]3(C(=O)N(Cc4cccc(N5C(=O)c6cccc7cccc5c67)c4)c4ccccc43)[C@H]2C)cc1	-1.83	1.34 (inactive)	-2.77 (inactive)	0.518 (inactive)	1.53 (inactive)	5.01 (inactive)	1.55 (inactive)	0.97 (inactive)	-3.49	-0.0351	0.875 (inactive)	0.635	-2.52	-1.52 (inactive)	-0.758 (inactive)	0.0003 (inactive)
NC(=O)NCC#Cc1ccc2c(c1)[C@]1(C(=O)N2)[C@H](c2ccc(O)cc2)N2[C@H](c3ccccc3)[C@H](c3ccccc3)OC(=O)[C@H]2[C@@H]1C(=O)Nc1nc2ccccc2s1	0.971	3.54 (inactive)	0.972 (inactive)	-0.579 (inactive)	4.48 (inactive)	5.85 (inactive)	1.04 (inactive)	1.19 (inactive)	0.388	0.591	0.541 (inactive)	0.453	0.364	0.608 (inactive)	-0.275 (inactive)	0.0338 (inactive)
COCCOC(=O)N1C(=O)[C@@]2(c3cc(C#CC4=CCCCC4)ccc31)[C@H](C(=O)N1CCN(c3ncccn3)CC1)[C@H]1C(=O)O[C@H](c3ccccc3)[C@H](c3ccccc3)N1[C@@H]2c1ccc(O)cc1	-0.173	1.14 (inactive)	-1.81 (inactive)	0.332 (inactive)	1.16 (inactive)	1.69 (inactive)	-0.766 (inactive)	-0.0604 (inactive)	-0.765	0.0589	0.481 (inactive)	0.685	-1.29	0.446 (inactive)	0.247 (inactive)	0.0658 (inactive)
CC(C)(C)OC(=O)CC[C@]1(C(=O)N2CCOCC2)N=C(c2ccc(OCCCO)cc2)O[C@H]1c1ccccc1	-0.149	-0.243 (inactive)	-1.56 (inactive)	-0.127 (inactive)	-0.537 (inactive)	-0.294 (inactive)	0.301 (inactive)	0.553 (inactive)	0.48	0.0003	-0.0263 (inactive)	0.689	-0.29	-5.96 (inactive)	-0.443 (inactive)	-0.494 (inactive)
COCCCNC(=O)[C@]1(CCC(=O)OC(C)(C)C)N=C(c2ccc(OCCCO)cc2)O[C@@H]1c1ccccc1	-0.402	0.397 (inactive)	-0.121 (inactive)	0.152 (inactive)	0.413 (inactive)	0.0279 (inactive)	-0.286 (inactive)	-0.0848 (inactive)	-0.354	0.081	0.538 (inactive)	0.817	0.83	-6.02 (inactive)	-0.289 (inactive)	-0.288 (inactive)
[N-]=[N+]=Nc1ccccc1C[C@@]1(C(=O)O)N=C(c2ccc(OCCCO)cc2)O[C@@H]1c1ccccc1	1.06	-2.01 (inactive)	-0.161 (inactive)	0.624 (inactive)	0.342 (inactive)	-0.583 (inactive)	-0.26 (inactive)	-0.523 (inactive)	0.229	0.427	0.57 (inactive)	0.707	-0.188	-5.79 (inactive)	0.167 (inactive)	0.149 (inactive)
COC(=O)[C@@]1(Cc2ccccc2)[C@H]2c3cc(C(=O)N4CCCC4)n(C[C@H](O)CO)c3C[C@H]2CN1C(=O)c1ccccc1	-0.476	1.08 (inactive)	-0.688 (inactive)	0.355 (inactive)	0.0818 (inactive)	0.267 (inactive)	-0.685 (inactive)	-0.299 (inactive)	-0.746	-0.099	0.484 (inactive)	-0.487	-1.02	-5.19 (inactive)	0.905 (inactive)	0.777 (inactive)
C=C1C2CC3C(=C4C(CO[C@@H]4[C@H]4CCCN4S(=O)(=O)c4ccccc4[N+](=O)[O-])C4C(=O)N(C)C(=O)C34)CC2C(=O)N1C (stereo not given in full)	-0.398	-1.05 (inactive)	-0.316 (inactive)	-0.911 (inactive)	0.413 (inactive)	-0.302 (inactive)	-0.579 (inactive)	-0.219 (inactive)	-0.864	-0.102	0.253 (inactive)	0.849	0.769	-7.2 (inactive)	-0.0718 (inactive)	0.645 (inactive)
COCCOC(=O)N1C(=O)[C@@]2(c3cc(C#Cc4ccc(OC)cc4)ccc31)[C@H](C(=O)NC[C@H](O)c1ccccc1)[C@H]1C(=O)O[C@H](c3ccccc3)[C@H](c3ccccc3)N1[C@@H]2c1ccc(O)cc1	-0.857	-0.11 (inactive)	-1.09 (inactive)	-0.352 (inactive)	1.34 (inactive)	0.552 (inactive)	-0.365 (inactive)	-0.736 (inactive)	-1.32	0.261	1.42 (inactive)	0.775	-0.754	-1.78 (inactive)	-0.045 (inactive)	0.126 (inactive)
